Assay [1] in a line: qHTS assay to identify small molecule antagonists of the estrogen related receptor (ERR) signaling pathway from Tox21 library - cell viability counter screen (AID 1224834). Further: nearly all actives have a fitted effect of over 30% in size. Further: potency means the concentration at half of the fitted maximal effect. In short, it runs like this: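 ERR reporter cells were plated 6 h before compound addition, then exposed to test compounds in DMSO for 17.5 h at 37 C. Viability was read as CellTiter-Fluor fluorescence after a 30-minute incubation at 37 C.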
(qHTS replaces the single test concentration by a dilution series.)

Assay [2] deals with Luciferin 4-monooxygenase (Photinus pyralis) (UniProt P08659). The assay is described as follows: qHTS assay to identify small molecule inhibitors of firefly luciferase (AID 1224835). Further: series mostly up to about 120 µM; nearly all actives have a fitted effect of over 25% in size. In short, it runs like this: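 Inhibition of purified Photinus luciferase is measured by luminescence. Substrate levels (D-luciferin, ATP) sit at their KM values. Each compound is tested in a concentration series.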
Sequence of Luciferin 4-monooxygenase (Photinus pyralis) (P08659 whole entry, looked up): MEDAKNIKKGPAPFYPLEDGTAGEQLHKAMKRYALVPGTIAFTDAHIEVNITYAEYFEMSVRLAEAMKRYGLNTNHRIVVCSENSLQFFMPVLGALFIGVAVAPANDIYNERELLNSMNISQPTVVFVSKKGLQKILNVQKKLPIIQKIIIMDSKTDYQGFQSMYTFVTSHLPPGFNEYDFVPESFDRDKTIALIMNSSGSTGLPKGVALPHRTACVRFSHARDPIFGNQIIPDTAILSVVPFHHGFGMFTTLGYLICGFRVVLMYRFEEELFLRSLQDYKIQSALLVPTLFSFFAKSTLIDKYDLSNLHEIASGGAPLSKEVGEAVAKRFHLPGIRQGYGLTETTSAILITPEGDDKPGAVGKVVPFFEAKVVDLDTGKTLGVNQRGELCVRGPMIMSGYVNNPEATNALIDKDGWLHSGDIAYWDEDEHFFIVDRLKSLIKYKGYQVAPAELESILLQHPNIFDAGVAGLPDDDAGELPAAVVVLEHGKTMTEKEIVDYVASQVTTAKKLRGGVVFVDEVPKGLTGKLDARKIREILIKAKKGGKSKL

Assay [3] is described as follows: qHTS assay to identify small molecule agonists of the constitutive androstane receptor (CAR) signaling pathway - cell viability counter screen (AID 1224836). Further: series mostly up to about 92 µM; nearly all actives have a fitted effect of over 45% in size. In short, it runs like this: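 Counter screen multiplexed with the CAR reporter readout: HepG2 cells co-transfected with hCAR and the CYP2B6-2.2kb construct receive a 15-concentration compound series and 0.75 uM PK11195 (final), then CellTiter-Fluor fluorescence is read after 23 h.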

The nature of assay [4]: qHTS assay to identify small molecule antagonists of the estrogen related receptor signaling pathway with the pleiotropic PPARgamma coactivator (PGC) from Tox21 10K library - cell viability counter screen (AID 1224840; active means well fitted cell-killing curve with a large enough effect in the repeat runs, not every such curve was filed as active; further: nearly all actives have a fitted effect of over 40% in size). In short, it runs like this:
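PGC/ERR cells were seeded at 2,000 cells/well and left 6 hours at 37 C/5% CO2 before pin-tool addition of compounds in DMSO. After 17.5 hours at 37 C, CellTiter-Fluor was added and fluorescence read 30 minutes later.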

Assay [5] can be described thus: qHTS assay to identify small molecule agonists of the hypoxia (HIF-1) signaling pathway - cell viability counter screen (AID 1224844; calls by dose curve; further: nearly all actives have a fitted effect of over 50% in size; further: potency means the concentration at half of the fitted maximal effect). In short, it runs like this:
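HRE-bla ME-180 cells in medium with 0.5% dialyzed FBS were preincubated 5 hrs at 37C, exposed to compounds for 17 hrs, then viability was read as CellTiter-Glo luminescence after 30 min at room temperature, in the reporter wells.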

A short description of assay [6]: qHTS assay to identify small molecule agonists of H2AX (AID 1224845; active means well fitted activation curve with a large enough effect in the signal ratio in the repeat runs, not every such curve was filed as active; the % refers to the signal ratio). In short, it runs like this:
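Phospho-H2AX Ser139 measured by HTRF (ex 320 nm; em 665 and 620 nm) after 24 hr antibody incubation. Compounds, 15 concentrations, 0.76% DMSO, were applied to CHO-K1 cells for 3hr at 37C before lysis.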

A short description of assay [7]: qHTS assay to identify small molecule agonists of H2AX - cell viability counter screen (AID 1224847; calls by dose curve; further: top concentration of the series differs between compounds; nearly all actives have a fitted effect of over 30% in size). In short, it runs like this: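 We seed wild-type CHO-K1 cells overnight, treat them for 3 hr at 37C with compounds in 15-concentration series, and quantify remaining viability by CellTiter-Glo luminescence.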
Assay [8] can be described thus: qHTS RealTime-Glo MT Cell Viability Assay in HepG2 cells - 24 hour (AID 1224867). Further: nearly all actives have a fitted effect of over 50% in size. In short, it runs like this:
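qHTS, HepG2, 600 cells/well, RealTime-Glo (NanoLuc + prosubstrate) added with cells; 5 h preincubation; DMSO compound addition; 37 C; luminescence at 0/8/16/24/32/40 h.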

Assay [9] can be described thus: qHTS RealTime-Glo MT Cell Viability Assay in HEK293 cells - 32 hour (AID 1224868). Further: nearly all actives have a fitted effect of over 50% in size. Further: potency means the concentration at half of the fitted maximal effect. On activity change, negative = cytotoxic: top concentration of the series differs between compounds. The gist of the method:
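Assay medium contained NanoLuc luciferase plus cell-permeant prosubstrate, added with HEK293 cells at 600 cells/well. After 5 h at 37 C/5% CO2 compounds were added; plates stayed at 37 C for 40 h with serial luminescence reads.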

The nature of assay [10]: A CellTox Green Cytotoxicity Assay to monitor cytotoxicity in HEK293 cells - 0 hour (AID 1224869). Further: nearly all actives have a fitted effect of over 50% in size. The gist of the method:
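HEK293 cells premixed with CellTox Green dye were seeded at 600 cells/well and left 5 h at 37 C/5% CO2 before pin transfer of 23 nL compound in DMSO. Fluorescence from dye bound to dead-cell DNA was read during 40 h treatment.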

Assay [11] is described as follows: qHTS RealTime-Glo MT Cell Viability Assay in HepG2 cells - 40 hour (AID 1224870). Further: nearly all actives have a fitted effect of over 50% in size. In short, it runs like this: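 Real-time viability: cells seeded at 600 per well together with NanoLuc and cell-permeant prosubstrate, compounds added after 5 h incubation. Luminescence tracked at 0, 8, 16, 24, 32 and 40 h of exposure.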
In assay [12] the target is Nuclear receptor subfamily 1 group I member 3 (Homo sapiens) (UniProt Q14994). The experiment in a line: qHTS assay to identify small molecule antagonists of the constitutive androstane receptor (CAR) signaling pathway (AID 1224838). Further: nearly all actives have a fitted effect of over 40% in size. The gist of the method: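 HepG2 cells stably co-transfected with hCAR and a CYP2B6-2.2kb luciferase reporter were seeded 4 h before compound addition at 15 concentrations. Cells were stimulated with 50 nM CITCO (final) for 24 h at 37 C; luciferase luminescence was then read.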
Sequence of Nuclear receptor subfamily 1 group I member 3 (Homo sapiens) (Q14994 whole entry, looked up): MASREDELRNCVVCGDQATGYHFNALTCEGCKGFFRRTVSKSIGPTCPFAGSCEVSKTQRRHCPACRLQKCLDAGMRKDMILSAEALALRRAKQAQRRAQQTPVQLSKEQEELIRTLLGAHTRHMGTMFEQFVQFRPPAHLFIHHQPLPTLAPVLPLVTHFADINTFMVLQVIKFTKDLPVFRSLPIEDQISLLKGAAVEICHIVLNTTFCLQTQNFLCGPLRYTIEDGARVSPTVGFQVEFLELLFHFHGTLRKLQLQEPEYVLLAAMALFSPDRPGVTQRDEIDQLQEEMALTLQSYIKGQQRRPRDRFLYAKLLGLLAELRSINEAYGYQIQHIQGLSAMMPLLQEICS

Assay [13] can be described thus: qHTS assay to identify small molecule antagonists of the estrogen related receptor signaling pathway with the pleiotropic PPARgamma coactivator (PGC) from Tox21 10K library (AID 1224841; call rule not given here). The gist of the method:
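PGC/ERR reporter cells were seeded at 2,000 cells/well and held 6 hours at 37 C/5% CO2 before pin-tool addition of compounds in DMSO. After 18 hours at 37 C, One-Glo was added and luminescence read after 30 minutes at room temperature.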

The nature of assay [14]: qHTS assay to identify small molecule agonists of the estrogen related receptor signaling pathway with the pleiotropic PPARgamma coactivator (PGC) from Tox21 10K library (AID 1224842). Further: nearly all actives have a fitted effect of over 15% in size. The gist of the method:
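Luminescence from One-Glo (30 min, room temperature) measured after PGC/ERR cells had 18 h at 37 C with pinned compound (23 nL in DMSO). Cells had been seeded at 2,000 per well and pre-incubated 6 h.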

Assay [15] deals with Thyrotropin receptor (Homo sapiens) (UniProt P16473). The assay is described as follows: qHTS assay to identify small molecule agonists of the thyroid stimulating hormone receptor (TSHR) signaling pathway (AID 1224843; calls by dose curve; further: nearly all actives have a fitted effect of over 45% in size). The gist of the method: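 Screening of the Tox21 10K collection used HEK293 cells engineered with TSHR at 800 cells per well. After a 30-min room-temperature compound exposure, HTRF cAMP reagents were added and fluorescence recorded 1 h later.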
Sequence of Thyrotropin receptor (Homo sapiens) (P16473 whole entry, looked up): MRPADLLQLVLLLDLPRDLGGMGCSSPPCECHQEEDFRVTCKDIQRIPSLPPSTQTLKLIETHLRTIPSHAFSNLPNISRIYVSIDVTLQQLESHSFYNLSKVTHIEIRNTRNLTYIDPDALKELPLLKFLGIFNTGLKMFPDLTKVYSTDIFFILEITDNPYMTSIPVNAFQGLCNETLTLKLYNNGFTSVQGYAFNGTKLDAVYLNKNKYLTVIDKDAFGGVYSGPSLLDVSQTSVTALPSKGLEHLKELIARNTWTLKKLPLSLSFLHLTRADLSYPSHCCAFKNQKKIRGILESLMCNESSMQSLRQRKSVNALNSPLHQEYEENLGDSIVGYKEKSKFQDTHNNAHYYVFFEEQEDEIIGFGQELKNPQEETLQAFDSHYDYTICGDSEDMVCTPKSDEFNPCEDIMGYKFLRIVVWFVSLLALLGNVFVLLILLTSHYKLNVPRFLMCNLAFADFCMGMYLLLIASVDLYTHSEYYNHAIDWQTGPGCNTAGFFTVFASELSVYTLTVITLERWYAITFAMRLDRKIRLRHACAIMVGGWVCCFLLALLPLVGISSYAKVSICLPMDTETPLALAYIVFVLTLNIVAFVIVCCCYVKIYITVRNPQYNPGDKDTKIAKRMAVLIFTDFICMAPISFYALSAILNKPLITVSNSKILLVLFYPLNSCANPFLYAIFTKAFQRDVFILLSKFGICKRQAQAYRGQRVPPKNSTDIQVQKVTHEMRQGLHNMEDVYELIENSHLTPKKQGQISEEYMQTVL

Assay [16] in a line: qHTS assay to identify small molecule agonists of the hypoxia (HIF-1) signaling pathway (AID 1224846; active means well fitted activation curve with a large enough effect in the signal ratio in the repeat runs, not every such curve was filed as active; the % refers to the signal ratio). In short, it runs like this:
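HRE-bla ME-180 cells (beta-lactamase reporter under hypoxia response element) were plated at 2,000 cells/well in medium with 0.5% dialyzed FBS, rested 5 hrs, then given compounds in DMSO for 17 hrs at 37C, 5% CO2. Reporter induction was read with CCF4-AM FRET substrate.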

Assay [17] in a line: qHTS assay to identify small molecule antagonists of the estrogen related receptor (ERR) signaling pathway from Tox21 library (AID 1224848). Further: nearly all actives have a fitted effect of over 50% in size. In short, it runs like this: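 Antagonist-mode screen of the Tox21 10K library in an NTP-provided ERR reporter cell line; 18 h compound exposure at 37 C, luminescence measured with ONE-Glo.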
Assay [18] is described as follows: qHTS assay to identify small molecule agonists of the estrogen related receptor (ERR) signaling pathway from Tox21 library (AID 1224849; calls by dose curve; further: nearly all actives have a fitted effect of over 15% in size). The gist of the method:
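ERR reporter cell line (NTP) seeded, rested 6 h at 37 C/5% CO2, then pinned with Tox21 compounds in DMSO. After 18 h at 37 C, ONE-Glo luciferase luminescence was read following 30 min at room temperature.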

Assay [19] deals with Nuclear receptor subfamily 1 group I member 3 (Homo sapiens) (UniProt Q14994). The assay is described as follows: qHTS assay to identify small molecule agonists of the constitutive androstane receptor (CAR) signaling pathway (AID 1224839). Further: nearly all actives have a fitted effect of over 15% in size. Further: potency means the concentration at half of the fitted maximal effect. On activation: series mostly up to about 92 µM. In short, it runs like this: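 A 15-concentration quantitative screen uses HepG2 cells co-transfected stably with human CAR and CYP2B6-2.2kb reporter. Treatment lasts 24 h with 0.75 uM PK11195 final present; ONE-Glo luminescence is the signal.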

Assay [20] is described as follows: qHTS assay to identify small molecule antagonists of the constitutive androstane receptor (CAR) signaling pathway - cell viability counter screen (AID 1224837). Further: series mostly up to about 92 µM; nearly all actives have a fitted effect of over 45% in size. The gist of the method:
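HepG2 cells stably expressing hCAR and a CYP2B6-2.2kb reporter were plated and pre-incubated 4 hr at 37 C/5% CO2, then given compounds at 15 concentrations plus 50 nM CITCO (final). After 23 hr, viability was read by CellTiter-Fluor fluorescence.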

A number with no mark means an inactive call. Results filed as inconclusive are left out. Calls of active or inactive are those of the source. Unless noted, the call rests on the fitted dose curve; in most records, active means well fitted curve in the direction sought with a large enough effect in the repeat runs; inconclusive means weak or mixed curves; inactive means no such curve, though single readings can be large; an effect the other way counts as inactive or inconclusive.
On the % scale 0 is the no-effect control and ±100 the full control effect.

Take `CC(=O)O[C@@]12CO[C@@H]1C[C@H](O)[C@@]1(C)C(=O)[C@H](O)C3=C(C)[C@@H](OC(=O)[C@H](O)[C@@H](NC(=O)OC(C)(C)C)c4ccccc4)C[C@@](O)([C@@H](OC(=O)c4ccccc4)[C@H]21)C3(C)C`: the results for the Potency in [1] and in assay [9] were 0.0668 µM (active) and 0.0477 µM (active), respectively. Also, the Potency result in assay [2], in assay [5], in [6] and in assay [11] was “inactive” throughout. The outcome in assay [3], in assay [4], in [7], in assay [8] and in assay [10] was inactive.
On to `c1ccc2sc(SN3CCOCC3)nc2c1`, for which the Potency result in assay [1], in assay [12], in assay [13], in assay [14], in assay [15] and in [5] was “inactive” each time. For the same compound, the Potency result in [6], in assay [17], in assay [9] and in assay [11] was “inactive” throughout. Moreover, the compound was classed as inactive in assay [3], in [4], in assay [16], in [7], in [18] and in [8]. For the same compound, the result in assay [10] was inactive.
Regarding `CC(C)(C)C(=O)Oc1ccc(S(=O)(=O)Nc2ccccc2C(=O)NCC(=O)O)cc1`, the Potency result in assay [1], in assay [12], in assay [19], in assay [5], in assay [6] and in assay [9] was “inactive” in each case. For the same compound, the Potency result in assay [11] was “inactive”. Besides, the outcome in assay [3], in assay [4], in assay [16], in [7], in assay [8] and in assay [10] was inactive.
For the compound `CN1CC(=O)N/C1=N/C(=O)Nc1cccc(Cl)c1`, the Potency result in assay [1], in [12], in assay [15], in [5], in assay [9] and in assay [11] was “inactive” each time. The call in [3], in assay [4], in [16], in assay [7], in assay [8] and in assay [10] was inactive. In assay [19], the Potency is 33.5 µM (active).
With `CCCC(=O)O[C@]1(C(=O)CC)CC[C@H]2[C@@H]3CCC4=CC(=O)CC[C@]4(C)[C@H]3[C@@H](O)C[C@@]21C`, the Potency result in assay [1], in assay [2], in [6] and in assay [11] was “inactive” each time. For the same compound, the compound was classed as inactive in [3], in [4], in assay [16], in assay [7], in assay [8] and in assay [10]. Besides, in assay [5], the Potency was 19 µM (active).
In the case of `CN1CCN(c2cc3c(nn2)Oc2ccccc2N3C)CC1`, the viability change, negative = cytotoxic is 4.08% [at 19 µM] in assay [1], -2.12% [at 19 µM] in assay [3] and 2.34% [at 19 µM] in assay [4]. Moreover, the activity change, negative = cytotoxicity in assay [20] is -0.71% [at 19 µM]; in assay [5], 1.97% [at 15.8 µM]; in assay [7], 0.295% [at 31.6 µM]; in [8], -0.547% [at 15.8 µM]. Moreover, the activity, negative = inhibition in assay [12] was 125% [at 19 µM]. For the same compound, in assay [19], the Potency is 5.8 µM (active). In addition, the activation in assay [16] is 0.831% [at 15.8 µM]. Further, the values for the activity change, negative = cytotoxic in [9] and in assay [11] were 1.71% [at 15.8 µM] and 1.01% [at 15.8 µM], respectively. For the same compound, the cytotoxicity in assay [10] is -3.85% [at 15.8 µM].
As to `NO`, the Potency entry in assay [1], in [15], in assay [5], in assay [6], in [9] and in assay [11] was “inactive” each time. Further, the call in assay [3], in [20], in [4], in assay [16], in assay [7] and in assay [8] was inactive. In assay [10], the result was inactive.
Consider `c1ccc(CCc2ccccc2)cc1`, for which the Potency entry in [1], in [12], in assay [19], in assay [13], in [14] and in assay [6] was “inactive” each time. Further, the Potency result in assay [17], in [9] and in assay [11] was “inactive” throughout. The result in assay [3], in assay [20], in assay [4], in assay [16], in assay [7] and in assay [18] was inactive. Also, the compound was called inactive in assay [8] and in assay [10].
Consider `CC(C#N)(CCC(=O)O)N=NC(C)(C#N)CCC(=O)O` (configuration not stated), for which the Potency entry in assay [2], in assay [12], in assay [19], in assay [13], in assay [14] and in [15] was “inactive” each time. Moreover, the Potency result in assay [5], in [6], in assay [17], in assay [9] and in [11] was “inactive” in each case. Besides, the compound was classed as inactive in [3], in [20], in [4], in assay [16], in assay [7] and in assay [18]. The compound was called inactive in [8] and in assay [10].

The values above are taken from PubChem BioAssay (Tox21).
